Source: PubChem (National Center for Advancing Translational Sciences (NCATS))
Only some compounds are listed: those with a hit (about 2.9% of all), similar ones and a draw of the others.
ATXN2 expr inh: inhibitors of ATXN2 expression | HEK-293 ATXN2-luciferase reporter, luminescence, 24 h | Potency, µM (top dose mostly 57 µM), for the others: top-dose activity change, negative = inhibition, most hits filed as inhibitors | actives 0.72% (n = 360,000); note: % is set by controls: 0 for no effect and ±100 for the full control effect; nearly all actives have a fitted effect of over 55% in size
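qHTS (up to 57 uM final) was run with 24 h compound exposure of reporter cells at 37 °C. Each well was multiplexed: SteadyGlo luminescence measured ATXN2-luciferase expression after a fluorogenic Gly-Phe-AFC viability readout (25 uM final).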
Nrf2 block: Nrf2 pathway inhibition; A549 ARE-Fluc reporter, luciferase luminescence, 18-24 h; Potency, µM (doses to about 46 µM), without a hit: at the highest dose activity change, negative = inhibition, actives largely listed as inhibitors; actives 2.1% (n = 360,000); AID 504444; note: % is set by controls: 0 for no effect and ±100 for the full control effect; nearly all actives have a fitted effect of over 60% in size
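Quantitative HTS in A549 cells stably bearing an antioxidant response element-firefly luciferase construct. Inhibition of Nrf2-driven transcription was scored by luminescence after 18-24 h of compound exposure at 37 °C.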
Nrf2 activator: Nrf2 pathway activation. AREc32 ARE-luciferase reporter (MCF7-derived line), luminescence, 24 h. Potency, µM (series often up to 46.1 µM), for inactives: at the top dose activation, usual class: activators. actives 0.31% (n = 410,000). AID 624171; note: % of control where 0% means no effect; nearly all actives have a fitted effect of over 65% in size
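Nrf2 activation is followed as ARE-luciferase induction in the AREc32 line after one day of compound treatment; luminescence is read with Steady-Glo.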
S2 tox: viability counter-screen for ATXN expression inhibitors. AID 651635. actives 0.49% (n = 400,000). S2 cells (HEK-293 line with an ATXN2-luciferase reporter) viability, CellTiter-Fluor protease fluorescence, 24 h. Potency, µM (series often up to 56.7 µM), hits mostly cytotoxic; note: nearly all actives have a fitted effect of over 40% in size
A549 tox: counter-screen for Nrf2 inhibitors: cytotoxicity in A549 cells; Potency, µM (titrated, usually from 46 µM), without a hit: top-dose activity change, negative = cytotoxicity, most hits filed as inhibitors; actives 0.16% (n = 390,000); A549 ARE-Fluc cells, CellTiter-Fluor viability, 18-24 h; AID 504648; note: % is set by controls: 0 for no effect and ±100 for the full control effect
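A549 ARE_Fluc cells in 5% FBS OPTI-MEM were exposed to compounds in concentration-response for 18-24 h at 37 deg C. Viability was read by CellTiter-Fluor fluorescence (Ex 405/Em 525) after 30 min, before the luciferase read.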
Starred values were filed as active, the others as inactive; i = inactive; ? = inconclusive; nt = no result given; [ ] = dose if it differs, or a comment. Calls come from the whole dose curve; as a rule, active = well fitted curve in the direction sought with a large enough effect; inconclusive = small, poorly fitted or top-dose-only effect, or another doubt; inactive = no such curve, though single readings can be large; an effect the other way counts as inactive or inconclusive. Potency is the fitted concentration of half-maximal effect.

SMILES	ATXN2 expr inh	Nrf2 block	Nrf2 activator	S2 tox	A549 tox
O=CN1CCN(C(=O)c2cccc3c2-c2ccccc2C3=O)CC1	4.8%	-10.2%	-0.8%	i	-2.7%
COc1ccc(CC(=O)Nc2ccc(C)cc2O)cc1S(=O)(=O)N1CCOCC1	9.5%	3.6%	-0.1%	i	-2.1%
CC1CCN(S(=O)(=O)c2ccc(C(=O)NCc3ccc4c(c3)OCO4)cc2)CC1	-4.0%	nt	-0.1%	i	9.8%
Nc1nnc(Sc2ccc(Cl)cc2[N+](=O)[O-])s1	-10.0%[11.3 µM]	-29.6%	0.1%	i	-11.1%
COc1ccc(C2/C(=C(/O)c3ccccc3)C(=O)C(=O)N2C)cc1OC (stereo unspecified)	nt	-9.9%	1.2%	i	-3.4%
CCCn1c(CNc2ccccc2O)nc2ccccc21	-4.5%	13.9%	14.1µM*	?	-6.1%
Cc1ccccc1C(=O)Oc1cc(N)n(S(=O)(=O)c2ccccc2)n1	3.5%	7.31µM*	-1.1%	i	-3.4%
COC(=O)N1CCc2c(sc(NC(=O)C3COc4ccccc4O3)c2C(N)=O)C1 (stereo unspecified)	53.4%	?	9.3%	i	-9.4%
O=C(NCCC1=CCCCC1)c1ccc(Cl)c(S(=O)(=O)N2CCCCC2)c1	0.0%	14.6µM*	-0.3%	i	2.8%
Cc1ccc(S(=O)(=O)N2CC(O)C[C@H]2C(=O)OCC(=O)N2CCN(c3ccc(F)cc3)CC2)cc1C (stereo partly specified)	-18.6%	16.4µM*	-0.4%	i	-10.5%
O=C(COc1ccc(C(=O)c2ccccc2)cc1)Nc1cccnc1	?	23.1µM*	0.2%	i	?
COc1ccc(N(C(=O)CCl)C(C(=O)NCCc2ccccc2)c2cccs2)cc1Cl (stereo unspecified)	1.78µM*	-25.3%	?	1.41µM*	?
CCOC(=O)C1(CCc2ccccc2)CCN(Cc2c(O)cccc2OC)CC1	-30.0%	-12.1%	13.2%	i	-0.9%
OC(c1ccc(Cl)cc1)c1nccc2ccccc12 (stereo unspecified)	nt	-4.4%	7.2%	i	8.0%
COc1ccc(C)cc1NC(=O)COCC(=O)O	4.8%	6.9%	-0.1%	i	1.2%
Cc1ccc(NS(=O)(=O)c2cccc(C(=O)NC3CCN(Cc4ccccc4)CC3)c2)cc1	-12.9%	?	2.4%	?	-13.9%
COc1cccc(N2CCN(c3ncnc4c3nc3n4CCCCC3)CC2)c1	?	?	-2.3%	i	-28.1%
CCOc1ccc(NC(=S)NC(=O)/C=C/c2ccc(C)cc2)c([N+](=O)[O-])c1	?	?	2.2%	?	-18.6%
O=C(CSc1nnc(C2CC2)n1-c1ccccc1)NC1CCS(=O)(=O)C1 (stereo unspecified)	nt	-14.4%	-0.6%	i	10.0%
Cc1cccc(NC(=O)c2ccc(S(=O)(=O)NCc3cccnc3)cc2)c1	-9.5%	11.6µM*	0.3%	i	-18.3%
CCCCc1c(C)c(C#N)c2nc3ccccc3n2c1NCCN(C)C	-6.1%	6.51µM*	-1.0%	i	6.51µM*
O=C(COC(=O)c1cccc2c1C(=O)c1ccccc1C2=O)NC1CCCCC1	-26.7%	?	0.3%	i	-20.8%
COc1ccc(NC(=O)c2ccc(-c3csc(C)n3)cc2)cc1	?	20.6µM*	0.1%	i	-18.4%
O=C(c1cc([N+](=O)[O-])ccc1Cl)N1CCN(c2ccc(F)cc2)CC1	nt	-10.0%	0.8%	i	9.5%
COc1ccc(Cn2c(C)c(C)c(C#N)c2NC(=O)Nc2cccc(C)c2)cc1	-24.6%	?	4.1%	?	?
SMILES	ATXN2 expr inh	Nrf2 block	Nrf2 activator	S2 tox	A549 tox
Cc1ccc2nc(SCc3nc4c(cnn4-c4ccccc4)c(=O)[nH]3)[nH]c2c1	-23.3%	?	5.0%	i	-24.0%
COc1ccc(-c2cc(C(F)(F)F)nc(SCC(=O)NCc3cccs3)n2)cc1	-21.7%	?	-0.7%	?	-19.0%
CC(=O)/C=C\c1ccccc1OC(=O)c1cc2ccccc2oc1=O	10.6%	3.3%	16.3%	i	-1.0%
CCOCc1cc(C2NC(=O)NC(C)=C2C(=O)OCC)ccc1OC (stereo unspecified)	-1.3%	nt	-0.2%	i	-4.4%
CS(=O)(=O)Nc1ccccc1C(=O)Nc1cc(Cl)cc(Cl)c1	22.4µM*	13µM*	-0.5%	?	-23.8%
CC1CCN(c2ccccc2NC(=S)NC(=O)C(C)(C)C)CC1	6.4%	4.6%	5.1%	i	1.5%
Cc1ccc(Sc2ncccc2O)cc1	48.4%	1.7%	4.5%	i	-3.4%
N#Cc1c(NCc2ccccc2)ccnc1NCc1cccnc1	34.4%	6.51µM*	0.4%	i	-14.4%
Cc1ccc(NC2=C(N3CCCCC3)C(=O)c3ccccc3C2=O)cc1	?	16.9%	-0.6%	?	-2.8%
CCCC[n+]1ccn(-c2nc3ccccc3nc2[N-]S(=O)(=O)c2ccc(C)cc2)c1	2.9%	2.7%	-0.8%	i	-1.5%
Cc1nc(N)sc1-c1ccnc(Nc2ccc(N3CCOCC3)cc2)n1	10.9µM*	nt	nt	nt	nt
CCCNc1nc2c(c(=O)n(C)c(=O)n2C)n1CCc1ccccc1	-20.4%	4.11µM*	0.1%	i	-17.7%
O=C(CCl)N1N=C(c2ccco2)CC1c1ccco1 (stereo unspecified)	-15.5%	16.6%	15.8µM*	i	1.1%
O=C(c1ccc2nsnc2c1)N1CCN(c2ccc([N+](=O)[O-])cc2)CC1	nt	23.1µM*	5.1%	?	-6.8%
COc1ccccc1C(=O)COC(=O)c1cccs1	38.4%	?	8.91µM*	i	-8.5%
Cc1nccc(-c2sc(-c3cccs3)nc2C)n1	nt	7.3%	12.6µM*	i	-11.5%
COc1ccc(S(=O)(=O)N2CCOCC2)cc1NC(=O)COC(=O)c1[nH]c(C)c(C(C)=O)c1C	9.3%	?	3.1%	i	3.6%
CCOC(=O)C1CCCN(C(=O)c2ccc3c(c2)N(C)C(=O)/C(=C/c2ccccc2Cl)S3)C1 (stereo unspecified)	-30.1%	23.1µM*	2.0%	i	-14.4%
Cc1ccc(O)c(NC(=O)c2noc3c2CCCC3)c1	97.1%	1.4%	7.94µM*	?	-3.0%
O=C(Cc1ccc(Cl)cc1Cl)NCc1cccnc1	8.0%	-6.8%	0.4%	i	0.5%
COc1cccc(-c2cc(C(=O)Nc3cc(Cl)ccc3O)on2)c1	7.8%	6.9%	7.94µM*	i	2.3%
Cc1ccc(S(=O)(=O)N2CCOC2CNC(=O)C(=O)NCCCc2ccccc2)cc1 (stereo unspecified)	-22.4%	20.6µM*	0.1%	i	0.4%
COc1ccc(NC(=O)c2c(C)oc3ccc(O)c(CN4CCC(C)CC4)c23)cc1Cl	-19.4%	2.4%	-1.3%	14.1µM*	-3.2%
